Bioassay records from PubChem.
An excerpt weighted towards active compounds, which were near 2.4% of everything screened.
ANO1 block – blocks the mouse calcium-activated chloride channel TMEM16A. Q8BHY3. HEK293 TMEM16A/YFP iodide influx fluorescence, ionomycin. normalized B-score (activity score, 25-100; higher = stronger inhibition) at 10 µM. 310,000 compounds, 1.2% hits. AID 588511;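 active = ratio plate-corrected score three or more library SD toward inhibition, starting fluorescence score within five deviations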;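 note: score derived from kinetic fluorescence span divided by baseline fluorescence per well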
TMEM16A act – mouse TMEM16A channel activation, primary screen. 340,000 compounds, 0.3% hits. B-score at 10 µM. HEK293 TMEM16A/YFP-H148Q/I152L, iodide quench fluorescence; hits give low values. Q8BHY3;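 active = fluorescence-ratio B-score plate-corrected deviation score at least 3 library SD below zero, with starting fluorescence score within 5 deviations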;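 note: channel opened by trigger with iodide after compound preincubation; score built on the fluorescence ratio of max minus min over baseline; more negative score means more quench and so TMEM16A activation or potentiation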
TLR9-MyD88 inh – TLR9-MyD88 interaction inhibition; CHO BLA complementation TLR9-MyD88, CCF4 FRET ratio; AID 504734; inhibition, % at 4.98 µM; Q9NR96+Q99836; 340,000 compounds, 0.21% hits;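 active = inhibition above the mean over all tested compounds plus 3 SD, cut at about 21% in these data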
NOD2-RIPK2 inh – NOD2-RIPK2 protein interaction inhibition; inhibition, % at 4.98 µM; 360,000 compounds, 0.38% hits; O43353; AID 624267; CHO BLA complementation NOD2-RIPK2, CCF4 ratio; in the data active = inhibition above about 21%
Target sequence (O43353 whole entry, looked up): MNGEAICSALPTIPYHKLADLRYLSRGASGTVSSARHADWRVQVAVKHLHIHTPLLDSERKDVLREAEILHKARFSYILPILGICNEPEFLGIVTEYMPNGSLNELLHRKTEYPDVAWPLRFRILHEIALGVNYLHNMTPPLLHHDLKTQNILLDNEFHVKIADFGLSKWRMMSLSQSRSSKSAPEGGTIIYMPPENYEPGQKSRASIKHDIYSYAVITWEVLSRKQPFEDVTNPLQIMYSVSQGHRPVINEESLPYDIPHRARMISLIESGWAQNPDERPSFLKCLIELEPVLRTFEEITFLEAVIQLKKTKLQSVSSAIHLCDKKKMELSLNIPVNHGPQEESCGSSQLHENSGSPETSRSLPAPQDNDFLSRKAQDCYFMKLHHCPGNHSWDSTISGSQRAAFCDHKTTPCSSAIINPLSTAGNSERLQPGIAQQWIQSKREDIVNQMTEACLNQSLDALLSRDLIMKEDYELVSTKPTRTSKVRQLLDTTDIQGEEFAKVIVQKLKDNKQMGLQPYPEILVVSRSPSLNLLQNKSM
TLR4 MyD88 comp – inhibitors of human TLR4-MyD88 binding. O00206+Q99836. HeLa CL3-4 TLR4/MyD88 BLA complementation, FRET ratio. inhibition, % at 8.4 µM. 200,000 compounds, 0.18% hits. AID 861; in the data active = inhibition above about 25%
HTR2A ag – activates the mouse 5-HT2A serotonin receptor | CHO-K1 mHTR2A beta-arrestin complementation, luminescence; percent of 30 µM serotonin response | 360,000 compounds, 0.66% hits | activation, % at 7.6 µM | P35363 | AID 624169;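 active = activation above a run cutoff, the mean activation of all tested compounds plus 3 SD, cut at about 14% in these data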
TLR9-MyD88 conf – confirmation of human TLR9-MyD88 binding inhibitors; inhibition, % at 4.98 µM; shares compounds with TLR9-MyD88 inh; 680 compounds, 51% hits; CHO TLR9/MyD88 BLA complementation, CCF4 FRET ratio;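 active = mean inhibition across three repeats above about 21% taken from the earlier screen, limit read from the data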;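 note: blue over green emission ratio reports constitutive TLR9 MyD88 association via BLA complementation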
BLA counter – non-selective beta-lactamase inhibitors in TLR9-MyD88 counter-screen; shares compounds with TLR9-MyD88 inh; CHO-BLA cells, CCF4 FRET ratio, BLA reporter; inhibition, % at 4.98 µM; 680 compounds, 7% hits; AID 540251;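 active = mean inhibition above a 50% cutoff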;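 note: counterscreen of TLR9-MyD88 hits on CMV-driven BLA in CHO-K1 cells; higher means less blue over green ratio so more BLA blockade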
TLR9 CHO cytotox – counter-screen for TLR9-MyD88 inhibitors: cytotoxicity in CHO cells | 680 compounds, 39% hits | luminescence | inhibition, % at 4.98 µM | shares compounds with TLR9-MyD88 inh; in the data active = inhibition above about 11%
A number is an active result; - = inactive; . = not tested or not shown.

SMILES	ANO1 block	TMEM16A act	TLR9-MyD88 inh	NOD2-RIPK2 inh	TLR4 MyD88 comp	HTR2A ag	TLR9-MyD88 conf	BLA counter	TLR9 CHO cytotox
O=C1c2ccccc2NC(c2ccc(-c3cccc([N+](=O)[O-])c3)o2)N1O (configuration not stated)	-	-	21.5	-	-	-	-	-	43.1
CC1(C)C(=O)N(c2ccccc2)C(=O)c2ccccc21	-	-	-	-	.	-	.	.	.
CC1CCc2nc3sc4c(c3c(N)c2C1)CCCC4 (configuration not stated)	-	-	-	-	-	-	.	.	.
O=C(NNc1c(F)c(F)cc(F)c1F)c1ccco1	.	-	-	-	.	-	.	.	.
CCOC(=O)C1CCCN(C(=O)c2cc3c(-c4cccc(OC)c4)nn(C)c3s2)C1 (configuration not stated)	-	-	28.2	-	-	-	-	-	27.2
COc1ccc(NC(=O)CSc2nc3c(c(=O)n2-c2ccccc2)SCC3)c(OC)c1	-	-	-	-	-	-	.	.	.
Cc1oc(-c2cc(F)ccc2F)nc1CN1CCN(c2cnccn2)CC1	-	-	21.7	-	-	-	-	-	-
O=C(OCCOCCOC(=O)Oc1ccccc1)Oc1ccccc1	.	-	-	-	.	-	.	.	.
c1ccc(-c2nc(NCCCn3ccnc3)c3oc4ccccc4c3n2)cc1	-	-	-	-	-	-	.	.	.
CS(=O)(=O)c1ncc(Cl)c(C(=O)Nc2ccc(OC(F)F)cc2)n1	-	-	42.4	73.0	.	-	45.1	-	97.1
O=S1(=O)Nc2c(ccc3cccnc23)-c2ccccc21	-	-	20.9	24.9	-	-	32.6	-	98.7
O=C(O)c1cc(O)ccc1N=Nc1ccccc1	-	-	-	-	.	-	.	.	.
CCCCN(C(=O)CSc1nnc(-c2ccccc2)n1C)c1c(N)n(Cc2ccccc2)c(=O)[nH]c1=O	-	-	20.9	-	-	-	-	-	-
CC(C)(C)C(=O)NC(=S)NNC(=O)c1sc2ccccc2c1Cl	100	-11.8	30.4	-	-	-	-	-	47.0
CC(C)(C)C(=O)Nc1nc(NC(=O)C(C)(C)C)nc(-c2ccccc2Cl)n1	-	-	.	-	.	-	.	.	.
Fc1cccc(/C=N/Nc2ccc(Cl)nn2)c1	-	-	22.9	-	.	-	-	-	-
O=S(=O)(NC(=S)NC1CCCCC1)c1ccc(Cl)cc1	-	-	-	-	-	-	.	.	.
CCCn1c(/C=C/c2cc[n+](C)cc2)nc2ccccc21	-	-	29.5	-	.	-	-	-	-
COC1=C/C(=C/c2c(N)n3cc(C)sc3nc2=O)C=CC1=O	-	-	-	-	-	-	.	.	.
COc1ccccc1-c1nn(-c2ccccc2)cc1C(=O)NCC(c1ccco1)N1CCCC1 (configuration not stated)	.	-	-	-	.	-	.	.	.
COc1ccc(CNC(=O)c2cc(SC)ccc2Cl)cc1OC	-	-	-	-	-	-	.	.	.
O=C1c2cccc3c(O)ccc(c23)C(=O)N1c1ccc(Cl)cc1	-	-	26.6	-	.	-	-	-	-
COc1ccc(NS(=O)(=O)c2ccc(C)c(C(=O)NCCCn3ccnc3)c2)cc1	.	.	-	-	.	-	.	.	.
CS(=O)(=O)c1ncc(Cl)c(C(=O)Nc2ccc(N3CCOCC3)cc2)n1	-	-	43.0	47.2	-	-	46.6	-	95.4
Cc1cc(OCC(=O)NCC(c2cccs2)N2CCOCC2)ccc1C(C)C (configuration not stated)	-	-	-	-	.	-	.	.	.
SMILES	ANO1 block	TMEM16A act	TLR9-MyD88 inh	NOD2-RIPK2 inh	TLR4 MyD88 comp	HTR2A ag	TLR9-MyD88 conf	BLA counter	TLR9 CHO cytotox
CSCCC(C(=O)OCC(=O)c1ccc(C)c(C)c1)N1C(=O)c2cc(Cl)c(Cl)cc2C1=O (configuration not stated)	-	-	21.6	-	-	-	-	-	-
CCN(C(=O)/C=C/c1ccc(OC)cc1)C1CCCCC1	-	-	-	-	.	-	.	.	.
CC1(C)C(=O)C=CC(=O)C(C)(C)C(=O)C=CC(=O)C(C)(C)C2=CC=C(O2)C(C)(C)C(=O)C=CC1=O	.	-	-	-	.	-	.	.	.
COc1cccc(NC(=O)CN(C)CC(=O)NCC(=O)Nc2ccc(F)cc2)c1	.	-	-	-	.	-	.	.	.
CCOC(=O)CNC(=O)CSc1nc(-c2ccc(OC)cc2)ns1	-	-	22.4	-	-	-	-	-	-
C=CCN1C(=O)S/C(=C/c2ccsc2)C1=O	-	-	-	-	-	-	.	.	.
CCNC(=O)c1c(NC(=O)c2cc(-c3cc(C)ccc3O)n[nH]2)sc2c1CCCC2	-	-	-	-	-	-	.	.	.
COc1cc(O)c(C(CC(=O)N2CCOCC2)c2cc(OC)c(OC)c(OC)c2)c(OC)c1 (configuration not stated)	.	-	-	-	.	-	.	.	.
O=S(=O)(c1ccccc1)c1nc(Nc2cccc(O)c2)sc1Cl	100	-	21.4	-	-	-	-	-	-
COc1ccc(Cn2c(O)c(/C=N/NC(=O)c3cccnc3)c3ccccc3c2=O)cc1	.	-	25.6	-	-	-	-	-	-
COc1ccc(C(=O)/C(=C\c2ccco2)N2C=CC=CC2=C(C#N)C#N)cc1	-	-	27.8	85.1	-	-	-	-	96.3
COc1ccc(S(=O)(=O)Nc2ccccc2C(=O)NCc2ccco2)cc1	-	-	-	-	-	-	.	.	.
COc1ccc(CN2CCC(CNC(=O)NC3CCCCC3)CC2)cc1	-	-	22.1	-	-	-	-	-	-
CCOc1ccccc1NC(=O)CSc1nnc(NC(=O)c2ccco2)s1	-	-	-	-	.	-	.	.	.
N#Cc1ccc(-c2cccnc2)nc1SCC(=O)c1ccccc1	-	-	21.3	-	.	-	-	-	-
COc1ccccc1C(=O)Nc1onc(C)c1C#N	-	-	22.2	-	-	-	-	-	-
COC(=O)[C@@H](NC(=O)CCc1nnc(-c2ccsc2)o1)C(C)C	-	-	-	-	-	-	.	.	.
Cc1ccsc1C1C=C(c2cccc(Br)c2)Nc2ncnn21 (configuration not stated)	-	-	28.4	-	-	-	-	-	-
CCOC(=O)Cc1csc(/N=C/c2c(O)n(-c3ccccc3C(F)(F)F)c(=O)c3ccccc23)n1	-	-	22.2	-	-	-	-	-	-
Cc1nc2nc(COc3ccccc3)nn2c(C)c1Cl	-	-	-	-	-	-	.	.	.
CC(C)(C)NC(=O)Nc1nnc(SCC(=O)NC2CCCCC2)s1	-	-	-	-	.	-	.	.	.
